From the supplement of paper PMC10849652
The full data set covers some 8,800 targets. This sample favours those with a hit. About 0.5% of all pairs of compound and target were hits.

How the values were obtained:
Test in all cases: log2 fold change, soluble protein after heating vs DMSO (PISA); higher = thermal stabilisation; K562 lysate, 10 uM; active = over 0.2 and 3.5 SD of the protein, either way, in both replicates (recomputed)
[1] = compound: C#Cc1cccc(Nc2ncnc3cc(OCCOC)c(OCCOC)cc23)c1 [erlotinib]
Outline: (§1)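 K562 pellets were dounce-homogenised in PBS pH 7.4 with 1 mM MgCl2, and the crude extract at 1 mg/mL protein was treated with 10 μM compound for 30 min. Aliquots were heated for 3 min across 48°C-58°C, pooled, and brought to 0.5% NP-40 at 4°C; soluble protein was the supernatant after 21,000xg for 90 min. Soluble protein was quantified by TMTpro 16plex LC-MS/MS with channel sums equalised, and reported as log2 fold change in thermal stability against DMSO controls, with values from duplicates.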

[2] = compound: C/C(=N\NC(=O)C1=CC(=CC=C1)S(=O)(=O)N2CCOCC2)/C3=C(C=CC(=C3)Cl)O
Outline: as §1

[3] = compound: C1=CC(=CC=C1C2=NC3=C(N2)C=C(C=C3)C(=O)N)OC4=CC=C(C=C4)Cl
Outline: as §1

[4] = compound: C1=CC2=C(C=CC(=C2)/C=C\3/C(=O)NC(=NCC4=CC=CS4)S3)N=C1
Outline: as §1

[5] = compound: C1=CC2=NC=CN=C2C=C1/C=C/3\C(=O)NC(=O)S3
Outline: as §1

[6] = compound: C1=CC=C(C=C1)C2=NC(=C(N2)C3=CC=NC=C3)C4=CC(=C(C=C4)Cl)O
Outline: as §1

[7] = compound: C1=CC=C2C(=C1)C3=NNC4=CC=CC(=C43)C2=O
Outline: as §1

[8] = compound: C1CCN(C1)C(=O)NC2=CC=CC(=C2)NC3=NC=C(C(=N3)NCCC4=CN=CN4)Br
Outline: as §1

[9] = compound: C1CN(CCC1(CC2=CC=C(C=C2)Cl)N)C3=NC=NC4=C3C=CN4
Outline: as §1

[10] = compound: C1COCCN1CCN2C3=CC=CC=C3N=C2NC(=O)C4=CC(=CC=C4)[N+](=O)[O-] [IRAK-1-4 Inhibitor I]
Outline: as §1

[11] = compound: C=CC(=O)N1CCC[C@@H](n2nc(-c3ccc(Oc4ccccc4)cc3)c3c(N)ncnc32)C1 [ibrutinib]
Outline: as §1

[12] = compound: CC(=O)c1cnc2ccc(-c3cc(Cl)c(O)c(Cl)c3)nc2c1N[C@H]1CC[C@H](CN(C)C)CC1
Outline: as §1

[13] = compound: CC(C)(C)Cn1c(N)nc2ccc(-c3[nH]c(C(C)(C)C)nc3-c3ccc(F)cc3)nc21 [ralimetinib]
Outline: as §1

[14] = compound: CC(C)(O)CC(=O)NCCn1ccc2ncnc(Nc3ccc(Oc4cccc(C(F)(F)F)c4)c(Cl)c3)c21
Outline: as §1

[15] = compound: CC(C)C1=C2N=C(C=C(N2N=C1)NCC3=CC=CC=C3)NCCCCCCN
Outline: as §1

[16] = compound: CC1=C(C(CC(=O)N1)C2=CC=C(C=C2)C(F)(F)F)C(=O)NC3=C(C=C4C(=C3)C=NN4)F
Outline: as §1

[17] = compound: CC1=C(C2=C(C=C1)C(=O)C3=CC=CC=C3N2CCCN)C
Outline: as §1

[18] = compound: CC1=C(C=C(C=C1)NC(=O)C2=CC(=CC=C2)C(C)(C)C#N)NC3=CC4=C(C=C3)N=CN(C4=O)C
Outline: as §1

[19] = compound: CC1=C(C=C(C=C1)NC(=O)C2=CC(=CC=C2)N(C)C)NC(=O)C3=CC=C(C=C3)O
Outline: as §1

[20] = compound: CC1=CC=C(C=C1)SC2=C3C=C(SC3=CN=C2)C(=O)N
Outline: as §1

Measured: log2 fold change

HSP90AA4P (UniProt Q58FG1)
inactive: [1] -0.064 | [2] 0.994 | [3] 0.097 | [4] 0.018 | [5] -0.129 | [6] 0.023 | [7] -0.003 | [8] -0.032 | [9] -0.09 | [10] 0.081 | [11] 0.026 | [12] -0.123 | [13] -0.011 | [14] -0.055 | [15] 0.021 | [16] -0.071 | [17] -0.045 | [18] 0.073 | [19] 0.097 | [20] -0.051

GSK3B isoform 2 (UniProt P49841)
UniProt P49841, sequence (P49841 whole entry, looked up): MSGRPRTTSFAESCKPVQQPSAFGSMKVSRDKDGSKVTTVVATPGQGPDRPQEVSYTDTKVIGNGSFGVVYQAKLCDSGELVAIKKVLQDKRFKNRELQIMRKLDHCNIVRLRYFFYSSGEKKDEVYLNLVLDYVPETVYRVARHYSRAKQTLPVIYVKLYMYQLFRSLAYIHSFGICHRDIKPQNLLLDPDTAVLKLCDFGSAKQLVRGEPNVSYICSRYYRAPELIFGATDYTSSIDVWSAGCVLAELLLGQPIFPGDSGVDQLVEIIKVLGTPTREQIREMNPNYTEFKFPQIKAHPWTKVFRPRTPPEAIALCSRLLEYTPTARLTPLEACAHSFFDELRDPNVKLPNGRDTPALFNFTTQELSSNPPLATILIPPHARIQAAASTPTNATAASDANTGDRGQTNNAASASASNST
inactive: [1] 0.043 | [2] -0.323 | [3] 0.036 | [4] 0.145 | [5] 0.085 | [6] 0.459 | [7] 0.132 | [8] 0.202 | [9] -0.011 | [10] -0.002 | [11] -0.064 | [12] 0.344 | [13] -0.012 | [14] -0.008 | [15] -0.016 | [16] -0.04 | [17] -0.006 | [18] -0.018 | [19] -0.029 | [20] 0.189

IRAK1 (UniProt P51617)
UniProt P51617, sequence (P51617 whole entry, looked up): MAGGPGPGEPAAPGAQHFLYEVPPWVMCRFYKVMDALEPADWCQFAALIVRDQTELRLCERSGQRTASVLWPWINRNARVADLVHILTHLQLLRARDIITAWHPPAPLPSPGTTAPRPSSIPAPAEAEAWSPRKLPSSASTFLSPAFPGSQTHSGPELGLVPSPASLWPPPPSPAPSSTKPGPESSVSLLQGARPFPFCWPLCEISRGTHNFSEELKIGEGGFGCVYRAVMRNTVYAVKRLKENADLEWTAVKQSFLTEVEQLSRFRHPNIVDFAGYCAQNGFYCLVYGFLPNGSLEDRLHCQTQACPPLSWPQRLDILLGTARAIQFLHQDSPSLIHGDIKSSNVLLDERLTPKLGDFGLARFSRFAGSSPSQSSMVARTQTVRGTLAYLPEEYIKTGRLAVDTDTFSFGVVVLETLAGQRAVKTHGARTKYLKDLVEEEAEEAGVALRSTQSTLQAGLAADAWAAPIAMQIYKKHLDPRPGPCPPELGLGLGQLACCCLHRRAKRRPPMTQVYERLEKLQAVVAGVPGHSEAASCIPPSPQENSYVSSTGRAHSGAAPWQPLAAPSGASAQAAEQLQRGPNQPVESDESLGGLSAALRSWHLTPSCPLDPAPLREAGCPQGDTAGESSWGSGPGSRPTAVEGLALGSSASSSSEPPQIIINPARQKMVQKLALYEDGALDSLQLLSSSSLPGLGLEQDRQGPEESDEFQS
inactive: [1] 0.038 | [2] -0.054 | [3] -0.108 | [4] -0.015 | [5] 0.028 | [6] 0.039 | [7] 0.117 | [8] 0.023 | [9] -0.096 | [10] 0.023 | [11] 0.032 | [12] 0.195 | [13] -0.024 | [14] -0.031 | [15] -0.018 | [16] -0.013 | [17] -0.028 | [18] -0.086 | [19] 0.062 | [20] 0

H2AFY (UniProt O75367)
inactive: [1] 0.02 | [2] -0.026 | [3] 0.049 | [4] 0.069 | [5] 0.013 | [6] 0.069 | [7] 0.081 | [8] -0.051 | [9] -0.113 | [10] 0.02 | [11] 0.051 | [12] -0.056 | [13] -0.025 | [14] -0.043 | [15] 0 | [16] -0.003 | [17] -0.148 | [18] -0.053 | [19] -0.033 | [20] -0.001

GSE1 (UniProt Q14687)
UniProt Q14687, sequence (Q14687 whole entry, looked up): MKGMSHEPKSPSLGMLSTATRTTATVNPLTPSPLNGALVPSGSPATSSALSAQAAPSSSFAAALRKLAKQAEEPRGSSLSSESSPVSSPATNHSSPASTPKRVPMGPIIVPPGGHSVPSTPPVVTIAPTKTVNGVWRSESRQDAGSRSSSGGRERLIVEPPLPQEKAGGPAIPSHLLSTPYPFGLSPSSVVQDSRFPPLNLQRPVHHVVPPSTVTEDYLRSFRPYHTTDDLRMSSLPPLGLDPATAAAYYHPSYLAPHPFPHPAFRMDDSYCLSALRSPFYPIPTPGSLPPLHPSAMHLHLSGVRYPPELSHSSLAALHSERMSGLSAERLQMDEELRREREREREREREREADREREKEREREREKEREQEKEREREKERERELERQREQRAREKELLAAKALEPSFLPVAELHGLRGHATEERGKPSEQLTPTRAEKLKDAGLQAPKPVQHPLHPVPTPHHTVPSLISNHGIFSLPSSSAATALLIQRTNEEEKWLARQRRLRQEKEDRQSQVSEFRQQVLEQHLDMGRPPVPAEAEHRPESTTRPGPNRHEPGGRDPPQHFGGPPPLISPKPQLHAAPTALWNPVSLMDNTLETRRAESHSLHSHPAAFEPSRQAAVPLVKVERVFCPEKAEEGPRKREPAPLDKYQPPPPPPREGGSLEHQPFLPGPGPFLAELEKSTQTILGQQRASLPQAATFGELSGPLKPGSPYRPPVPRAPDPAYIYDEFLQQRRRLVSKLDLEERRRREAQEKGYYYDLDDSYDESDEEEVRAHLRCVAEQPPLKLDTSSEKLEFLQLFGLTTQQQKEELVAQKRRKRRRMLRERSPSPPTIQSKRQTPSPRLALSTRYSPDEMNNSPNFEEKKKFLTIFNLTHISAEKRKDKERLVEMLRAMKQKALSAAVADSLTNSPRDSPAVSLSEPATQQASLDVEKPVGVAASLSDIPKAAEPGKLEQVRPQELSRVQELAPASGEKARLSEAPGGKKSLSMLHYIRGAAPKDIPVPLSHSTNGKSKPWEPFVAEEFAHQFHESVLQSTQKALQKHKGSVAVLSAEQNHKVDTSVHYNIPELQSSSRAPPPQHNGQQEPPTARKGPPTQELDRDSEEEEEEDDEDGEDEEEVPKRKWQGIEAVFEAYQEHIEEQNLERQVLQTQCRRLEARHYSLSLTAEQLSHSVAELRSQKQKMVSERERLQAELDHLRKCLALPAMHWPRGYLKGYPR
inactive: [1] 0.012 | [2] -0.022 | [3] 0.025 | [4] 0.003 | [5] -0.001 | [6] -0.013 | [7] -0.048 | [8] -0.032 | [9] -0.018 | [10] -0.011 | [11] 0.006 | [12] -0.021 | [13] 0.015 | [14] -0.026 | [15] -0.004 | [16] -0.009 | [17] 0.008 | [18] -0.055 | [19] 0.035 | [20] -0.016

KARS1 (UniProt Q15046)
inactive: [1] -0.015 | [2] 0.002 | [3] -0.04 | [4] -0.016 | [5] -0.005 | [6] 0.004 | [7] -0.021 | [8] -0.006 | [9] -0.021 | [10] -0.017 | [11] 0.009 | [12] 0.012 | [13] 0.016 | [14] 0.018 | [15] 0.001 | [16] -0.011 | [17] 0.024 | [18] -0.014 | [19] 0.015 | [20] 0.029

IGF2BP3 (UniProt O00425)
UniProt O00425, sequence (O00425 whole entry, looked up): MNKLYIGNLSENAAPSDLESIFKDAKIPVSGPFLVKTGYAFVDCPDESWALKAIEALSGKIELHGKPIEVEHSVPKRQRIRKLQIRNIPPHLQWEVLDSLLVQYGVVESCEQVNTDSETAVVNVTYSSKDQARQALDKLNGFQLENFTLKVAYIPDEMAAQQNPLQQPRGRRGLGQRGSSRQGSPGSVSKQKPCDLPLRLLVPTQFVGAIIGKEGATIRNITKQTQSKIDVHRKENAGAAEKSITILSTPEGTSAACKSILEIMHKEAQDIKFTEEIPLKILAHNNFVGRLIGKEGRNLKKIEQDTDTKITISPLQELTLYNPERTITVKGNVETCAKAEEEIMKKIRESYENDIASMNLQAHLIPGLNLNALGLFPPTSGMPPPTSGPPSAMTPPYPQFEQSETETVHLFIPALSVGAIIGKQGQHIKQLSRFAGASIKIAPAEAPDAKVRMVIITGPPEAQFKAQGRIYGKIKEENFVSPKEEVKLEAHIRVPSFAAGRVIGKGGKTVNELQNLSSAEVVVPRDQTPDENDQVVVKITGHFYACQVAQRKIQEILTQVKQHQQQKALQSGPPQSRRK
inactive: [1] 0.04 | [2] 0.023 | [3] -0.007 | [4] 0.003 | [5] 0.005 | [6] 0.024 | [7] -0.067 | [8] 0.026 | [9] 0 | [10] -0.018 | [11] 0.006 | [12] -0.019 | [13] -0.012 | [14] 0.011 | [15] 0.024 | [16] -0.009 | [17] 0.011 | [18] -0.047 | [19] 0.007 | [20] 0.021

GTF2I (UniProt P78347)
inactive: [1] -0.005 | [2] 0.016 | [3] -0.02 | [4] 0.018 | [5] 0.008 | [6] -0.003 | [7] -0.034 | [8] -0.002 | [9] -0.031 | [10] -0.007 | [11] -0.004 | [12] -0.002 | [13] 0.007 | [14] -0.004 | [15] 0.012 | [16] -0.007 | [17] 0.005 | [18] -0.027 | [19] 0.033 | [20] -0.001

HACE1 (UniProt Q8IYU2)
inactive: [1] 0.033 | [2] 0.083 | [3] 0.106 | [4] -0.019 | [5] 0.017 | [6] -0.189 | [7] -0.174 | [8] -0.069 | [9] 0.055 | [10] 0.032 | [11] -0.034 | [12] -0.062 | [13] 0 | [14] -0.056 | [15] 0.041 | [16] -0.042 | [17] -0.042 | [18] -0.07 | [19] 0.08 | [20] 0.01

IRF2BP1 (UniProt Q8IU81)
inactive: [1] -0.024 | [2] -0.114 | [3] 0.022 | [4] -0.016 | [5] 0.021 | [6] -0.039 | [7] -0.021 | [8] -0.057 | [9] 0.006 | [10] -0.018 | [11] 0.003 | [12] 0.027 | [13] 0.008 | [14] 0.02 | [15] 0.006 | [16] -0.016 | [17] -0.027 | [18] 0.02 | [19] -0.001 | [20] -0.038

GNE isoform 2 (UniProt Q9Y223)
UniProt Q9Y223, sequence (Q9Y223 whole entry, looked up): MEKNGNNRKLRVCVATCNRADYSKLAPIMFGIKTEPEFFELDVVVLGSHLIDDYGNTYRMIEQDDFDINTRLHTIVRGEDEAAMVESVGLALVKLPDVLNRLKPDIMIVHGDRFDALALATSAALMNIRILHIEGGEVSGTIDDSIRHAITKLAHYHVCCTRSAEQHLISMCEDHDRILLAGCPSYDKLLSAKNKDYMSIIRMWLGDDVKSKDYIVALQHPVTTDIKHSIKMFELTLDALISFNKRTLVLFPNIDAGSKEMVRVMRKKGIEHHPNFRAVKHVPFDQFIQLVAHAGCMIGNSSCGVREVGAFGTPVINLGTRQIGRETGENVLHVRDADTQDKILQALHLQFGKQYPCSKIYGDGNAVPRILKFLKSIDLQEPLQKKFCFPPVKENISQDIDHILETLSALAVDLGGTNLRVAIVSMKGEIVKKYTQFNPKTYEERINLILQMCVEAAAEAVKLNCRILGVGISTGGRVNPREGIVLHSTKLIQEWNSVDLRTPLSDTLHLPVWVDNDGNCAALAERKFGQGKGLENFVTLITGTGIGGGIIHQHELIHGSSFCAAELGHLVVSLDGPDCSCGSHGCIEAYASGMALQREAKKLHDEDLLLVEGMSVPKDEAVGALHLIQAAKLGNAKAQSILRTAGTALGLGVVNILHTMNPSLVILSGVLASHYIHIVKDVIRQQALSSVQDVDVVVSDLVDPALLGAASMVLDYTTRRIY
inactive: [1] 0.035 | [2] -0.067 | [3] -0.042 | [4] -0.032 | [5] 0.011 | [6] 0.064 | [7] -0.031 | [8] -0.024 | [9] 0.023 | [10] -0.042 | [11] -0.036 | [12] 0.009 | [13] 0.033 | [14] -0.036 | [15] -0.007 | [16] -0.011 | [17] -0.036 | [18] -0.001 | [19] 0.069 | [20] 0.009

HECTD4 (UniProt J3KPF0)
inactive: [1] 0.076 | [2] -0.002 | [3] 0.035 | [4] -0.125 | [5] -0.02 | [6] 0.024 | [7] -0.055 | [8] -0.027 | [9] 0.01 | [10] -0.009 | [11] 0.017 | [12] -0.024 | [13] 0.001 | [14] 0.007 | [15] -0.032 | [16] -0.028 | [17] -0.036 | [18] 0.032 | [19] 0.021 | [20] 0.009

GRK6 isoform 2 (UniProt P43250)
UniProt P43250, sequence (P43250 whole entry, looked up): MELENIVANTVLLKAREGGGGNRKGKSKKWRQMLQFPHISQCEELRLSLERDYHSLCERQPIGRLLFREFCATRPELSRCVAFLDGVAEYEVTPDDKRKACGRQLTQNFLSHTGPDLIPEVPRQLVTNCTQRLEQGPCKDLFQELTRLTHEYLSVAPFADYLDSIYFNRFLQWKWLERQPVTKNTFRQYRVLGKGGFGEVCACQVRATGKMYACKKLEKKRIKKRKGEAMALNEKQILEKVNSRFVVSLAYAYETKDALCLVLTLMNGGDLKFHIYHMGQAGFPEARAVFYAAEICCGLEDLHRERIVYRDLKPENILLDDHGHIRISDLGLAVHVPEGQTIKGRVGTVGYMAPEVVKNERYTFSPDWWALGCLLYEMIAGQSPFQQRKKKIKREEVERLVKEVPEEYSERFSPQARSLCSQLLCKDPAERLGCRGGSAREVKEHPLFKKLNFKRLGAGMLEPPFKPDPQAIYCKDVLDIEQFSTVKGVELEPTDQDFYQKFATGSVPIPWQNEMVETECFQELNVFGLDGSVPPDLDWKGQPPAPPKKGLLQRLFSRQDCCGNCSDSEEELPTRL
inactive: [1] -0.014 | [2] -0.126 | [3] 0.015 | [4] -0.009 | [5] -0.046 | [6] -0.063 | [7] 0.284 | [8] -0.161 | [9] 0.108 | [10] 0.053 | [11] 0.083 | [12] 0.04 | [13] -0.073 | [14] -0.068 | [15] -0.036 | [16] 0.021 | [17] -0.092 | [18] 0.048 | [19] -0.049 | [20] -0.005

HNRNPDL (UniProt O14979)
UniProt O14979, sequence (O14979 whole entry, looked up): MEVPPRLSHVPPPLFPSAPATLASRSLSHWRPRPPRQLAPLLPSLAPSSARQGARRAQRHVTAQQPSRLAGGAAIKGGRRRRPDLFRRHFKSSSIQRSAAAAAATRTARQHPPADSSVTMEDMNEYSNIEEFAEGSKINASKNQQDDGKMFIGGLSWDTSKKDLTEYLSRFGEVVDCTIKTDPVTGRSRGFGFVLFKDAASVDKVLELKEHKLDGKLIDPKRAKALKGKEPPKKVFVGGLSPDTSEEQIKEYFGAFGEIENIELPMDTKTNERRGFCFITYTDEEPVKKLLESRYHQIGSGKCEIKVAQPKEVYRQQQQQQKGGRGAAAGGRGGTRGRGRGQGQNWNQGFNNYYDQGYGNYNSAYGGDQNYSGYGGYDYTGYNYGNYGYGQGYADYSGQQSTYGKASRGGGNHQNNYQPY
inactive: [1] -0.013 | [2] 0.026 | [3] 0.009 | [4] -0.008 | [5] 0.024 | [6] 0.038 | [7] 0.008 | [8] 0.006 | [9] 0.014 | [10] -0.008 | [11] 0 | [13] -0.027 | [14] 0.014 | [15] -0.011 | [16] 0.013 | [17] -0.016 | [18] 0.111 | [19] -0.011 | [20] 0
active: [12] -0.692

ICAM2 (UniProt P13598)
UniProt P13598, sequence (P13598 whole entry, looked up): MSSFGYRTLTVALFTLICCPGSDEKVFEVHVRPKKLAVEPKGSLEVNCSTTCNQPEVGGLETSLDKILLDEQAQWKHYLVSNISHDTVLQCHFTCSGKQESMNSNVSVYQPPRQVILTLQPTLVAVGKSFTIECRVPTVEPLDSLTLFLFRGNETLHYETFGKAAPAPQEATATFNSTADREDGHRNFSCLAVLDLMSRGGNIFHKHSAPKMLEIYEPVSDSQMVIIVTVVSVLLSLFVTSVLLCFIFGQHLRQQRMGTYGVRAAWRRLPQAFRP
inactive: [1] 0.004 | [2] -0.022 | [3] 0.023 | [4] -0.029 | [5] -0.01 | [6] -0.011 | [7] 0.021 | [8] 0.032 | [9] 0.005 | [10] 0.061 | [11] 0.058 | [12] 0.043 | [13] 0.001 | [14] -0.019 | [15] -0.016 | [16] 0.005 | [17] 0.012 | [18] 0.023 | [19] -0.028 | [20] -0.028
